Test results: PubChem BioAssay AID743171 (National Center for Advancing Translational Sciences (NCATS), 2013)
Several values for one entry are separate records, joined by “and”; a condition that tells them apart may be missing. Equal values may be shown once. Records with an inconclusive call do not appear. Activity calls are given as the source filed them. The call rests on the fitted dose curve; in most records, active means well fitted inhibition curve with a large enough effect; inconclusive means small, poorly fitted or top-dose-only effect; inactive means flat fitted curve, though single readings scatter.

Molecular target: 15-hydroxyprostaglandin dehydrogenase [NAD(+)] (Homo sapiens) (UniProt P15428)
Assay: Extended Characterization of HPGD Inhibitors: Activity in Primary Assay (HPGD)
Conditions: recombinant HPGD, NADH fluorescence, PGE2 substrate; series mostly up to 57.1 µM
Procedure, shortened: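 qHTS with several compound concentrations: 15 min room-temperature preincubation with 20 nM final enzyme, then PGE2/NAD+ addition (solution at 30 uM/1 mM). Activity taken as the normalized change in NADH fluorescence (340/450 nm) over four 30-s reads.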

15-hydroxyprostaglandin dehydrogenase [NAD(+)] (Homo sapiens), sequence (P15428 whole entry, looked up): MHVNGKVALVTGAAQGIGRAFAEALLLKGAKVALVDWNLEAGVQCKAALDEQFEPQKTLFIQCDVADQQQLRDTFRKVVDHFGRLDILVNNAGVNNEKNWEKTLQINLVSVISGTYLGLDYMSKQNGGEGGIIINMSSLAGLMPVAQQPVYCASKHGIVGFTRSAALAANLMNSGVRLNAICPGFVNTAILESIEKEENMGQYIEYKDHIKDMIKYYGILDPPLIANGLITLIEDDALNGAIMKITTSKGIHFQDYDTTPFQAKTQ

**Q.** Which Potency does the source give for `O=C(c1ccc2c(c1)ncn2-c1cccc(C(F)(F)F)c1)N1CCCCC1` here?
**A.** Its Potency is 48.2 nM (active).

**Q.** With `Cc1cccc(-n2cnc3cc(C(=O)N4CCCC(c5ccccc5)C4)ccc32)c1` (stereo not given) as the molecule, how does the Potency read?
**A.** The Potency was 429 nM (active).

**Q.** Which Potency does the source give for `Cc1cc(-c2nnc3n2CCCCC3)c(C)n1-c1ccccc1` here?
**A.** The Potency was 121 nM (active) and 54.1 nM (active) and 68.1 nM (active).

**Q.** How did the Potency turn out when `N#Cc1ccccc1CCc1nc2ncc(Br)cc2[nH]1` was run?
**A.** Its Potency is 19200 nM (active).

**Q.** Which Potency does the source give for `Cc1ccccc1CSc1nc2ncc(Br)cc2[nH]1` here?
**A.** Its Potency is 76.4 nM (active).

**Q.** Which Potency does the source give for `Cc1ccc(-n2cnc3cc(C(=O)N4CCCCC4)ccc32)cc1` here?
**A.** Its Potency is 19.2 nM (active).

**Q.** For `CC(C)(C)n1cnc2cc(C(=O)N3CCCCC3)ccc21`, which Potency is on record?
**A.** Its Potency is 34.1 nM (active).

**Q.** For `Cc1cccc(-n2cnc3cc(C(=O)NC4CCCCC4)ccc32)c1`, which Potency is on record?
**A.** The Potency was 3040 nM (active).

**Q.** How did the Potency turn out when `Cc1cccc(-n2cnc3cc(C(=O)N4CCCC(C(F)(F)F)C4)ccc32)c1` (stereo not given) was run?
**A.** The Potency was 68.1 nM (active).

**Q.** For `Cc1cccc(-n2cnc3cc(C(=O)NC4CCCC4)ccc32)c1`, which Potency is on record?
**A.** The Potency was 961 nM (active).

**Q.** With `Cc1cc(-c2nnc3n2CCCC3)c(C)n1-c1ccccc1` as the molecule, how does the Potency read?
**A.** Its Potency is 192 nM (active).

**Q.** How did the Potency turn out when `c1ccc(-n2cc(-c3nnc4n3CCCCC4)c3ccccc32)cc1` was run?
**A.** The Potency was 681 nM (active).

**Q.** Which Potency does the source give for `Cc1cccc(-n2cnc3cc(C(=O)N4CCC(Br)CC4)ccc32)c1` here?
**A.** The Potency was 76.4 nM (active).

**Q.** With `Brc1cnc2nc(SCc3ccccn3)[nH]c2c1` as the molecule, how does the Potency read?
**A.** Its Potency is 3410 nM (active).

**Q.** `Cc1cc(-c2nnc3n2CCCCC3)c(C)n1-c1ccc(C(F)(F)F)cc1` was tested. Which Potency did it give?
**A.** Its Potency is 68.1 nM (active).

**Q.** Which Potency does the source give for `O=C(c1ccc2c(c1)ncn2-c1ccc(C(F)(F)F)cc1)N1CCCCC1` here?
**A.** Its Potency is 85.7 nM (active).

**Q.** How did the Potency turn out when `Cc1cc(-c2nnc3n2CCC3)c(C)n1-c1ccccc1` was run?
**A.** Its Potency is 3040 nM (active).

**Q.** With `N#Cc1ccc(CSc2nc3ncc(Br)cc3[nH]2)cc1` as the molecule, how does the Potency read?
**A.** Its Potency is 482 nM (active).

**Q.** How did the Potency turn out when `FC(F)(F)c1ccc(-c2nc(-c3nnc4n3CCCCC4)c(C(F)(F)F)o2)cc1` was run?
**A.** The Potency was “inactive”.

**Q.** Which Potency does the source give for `O=[N+]([O-])c1ccccc1CSc1nc2ncc(Br)cc2[nH]1` here?
**A.** Its Potency is 96.1 nM (active).

**Q.** With `Cc1cccc(-n2cnc3cc(C(=O)N4CCOCC4)ccc32)c1` as the molecule, how does the Potency read?
**A.** The Potency was 3040 nM (active).

**Q.** Which Potency does the source give for `Clc1ccccc1CSc1nc2ncc(Br)cc2[nH]1` here?
**A.** The Potency was 54.1 nM (active).

**Q.** Which Potency does the source give for `Cc1cccc(-n2cnc3cc(C(=O)N4CCN(C)CC4)ccc32)c1` here?
**A.** Its Potency is 2710 nM (active).

**Q.** Which Potency does the source give for `Cc1cccc(-n2cnc3cc(C(=O)N4CCCC(C(C)C)C4)ccc32)c1` (stereo not given) here?
**A.** Its Potency is 48.2 nM (active).

**Q.** With `Cc1cc(-c2nnc3n2CCCCC3)c(C)n1-c1ccc(Cl)c(Cl)c1` as the molecule, how does the Potency read?
**A.** Its Potency is 21.5 nM (active).

**Q.** With `Brc1cnc2nc(SCc3cccnc3)[nH]c2c1` as the molecule, how does the Potency read?
**A.** The Potency was 1360 nM (active).

**Q.** `Cc1cc(-c2nnc3n2CCCCC3)c(C)n1-c1ccc([N+](=O)[O-])cc1` was tested. Which Potency did it give?
**A.** The Potency was 108 nM (active).

**Q.** Which Potency does the source give for `Clc1cccc(CSc2nc3ncc(Br)cc3[nH]2)c1` here?
**A.** The Potency was 242 nM (active).

**Q.** `Cc1cc(-c2nnc3n2CCCCC3)c(C)n1-c1ccc(F)cc1` was tested. Which Potency did it give?
**A.** The Potency was 121 nM (active).

**Q.** `CCOC(=O)c1ccc(-n2cnc3cc(C(=O)N4CCCCC4)ccc32)cc1` was tested. Which Potency did it give?
**A.** Its Potency is 13.6 nM (active).
